Laboratory results taken from the supplement of paper PMC3414501.
Counter-ions that a name gives are not always drawn.

Key:
[1] = test system: S. cerevisiae SK1 pCDA2-eGFP (USY613), sporulating; assay: CDA2-GFP sporulation assay sensitivity score (z-score vs DMSO controls); higher = stronger inhibition of sporulation, active = hit call of the paper;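 also: active if sensitivity score above 5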
[2] = test system: S. cerevisiae NKY1551 his4x/his4B, sporulating; assay: HIS4 meiotic recombination assay sensitivity score (z-score vs DMSO controls); higher = stronger inhibition of sporulation/recombination, active = hit call of the paper;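 also: active if sensitivity score above 5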
[3] = test system: S. cerevisiae AD1-9 (efflux-pump deficient), vegetative growth in YPD; assay: growth sensitivity score (doubling time z-score vs DMSO controls); higher = slower growth, strongly negative scores also mark growth inhibition (complete suppression), active = hit call of the paper
Summary of the method: (§1)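 Rich medium in microtiter plates was seeded with Saccharomyces cerevisiae strains BY4741 and AD1-9 at an OD600 of 0.065, and compounds were added as a 1:100 dilution of DMSO stock. A Tecan GENios reader recorded optical density every 15 min for 24 hours, with eight solvent-only wells in each experiment. Average doubling time was the time to reach a set generation point divided by generation number. The growth sensitivity score was the compound mean minus the solvent-only mean, divided by the solvent-only standard deviation.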

[4] = test system: S. cerevisiae BY4741 (wild-type), vegetative growth in YPD; assay: as above
Summary of the method: as §1

Row | SMILES | CDA2-GFP sporulation assay sensitivity score [1] | HIS4 meiotic recombination assay sensitivity score [2] | growth sensitivity score [3] | growth sensitivity score [4]
1 | O=c1c(-c2ccccc2)c1-c1ccccc1 [Diphenylcyclopropenone] (stock concentration (mM, diluted 1:100): 10) | 0.85 (inactive) | -0.87 (inactive) | 110 (active) | 39.9 (active)
2 | CN(C)CCOC(c1ccccc1)c1ccccc1 [Diphenhydramine hydrochloride] (stock concentration (mM, diluted 1:100): 10) | 2.11 (inactive) | 8.82 (active) | 3.46 (active) | 0.81 (inactive)
3 | CC(=O)SCC(Cc1ccccc1)C(=O)NCC(=O)OCc1ccccc1 (stereo unspecified) [Acetorphan] (stock concentration (mM, diluted 1:100): 10) | 0.9 (inactive) | 1.65 (inactive) | 22.1 (active) | 0.93 (inactive)
4 | Cc1nc(=O)c2cc(CN(C)c3ccc(C(=O)N[C@@H](CCC(=O)O)C(=O)O)s3)ccc2[nH]1 [Raltitrexed] (stock concentration (mM, diluted 1:100): 10) | -2.11 (inactive) | -0.01 (inactive) | -3.39 | -0.14 (inactive)
5 | CN1CCC(=C2c3ccccc3C=Cc3ccccc32)CC1 [Cyproheptadine hydrochloride] (stock concentration (mM, diluted 1:100): 10) | 14 (active) | 6.95 (active) | 9.58 (active) | 3.38 (active)
6 | CC[C@H]1OC(=O)[C@H](C)C(=O)[C@H](C)[C@@H](O[C@@H]2O[C@H](C)C[C@H](N(C)C)[C@H]2O)[C@](C)(OC)C[C@@H](C)C(=O)[C@H](C)[C@H]2N(CCCCn3cnc(-c4cccnc4)c3)C(=O)O[C@]12C [Telithromycin] (stock concentration (mM, diluted 1:100): 10) | 4.62 (inactive) | 0.14 (inactive) | 4.79 (active) | 0.09 (inactive)
7 | COc1ccc(-c2cc(=O)c3c(OC)c(OC)c(OC)c(OC)c3o2)cc1OC [Nobiletin] (stock concentration (mM, diluted 1:100): 10) | 5.43 (inactive) | 1.02 (inactive) | 3.87 (active) | 4.43 (active)
8 | O=C1CN2Cc3c(ccc(Cl)c3Cl)N=C2N1 [Anagrelide hydrochloride] (stock concentration (mM, diluted 1:100): 8.8) | 3.77 (inactive) | -0.8 (inactive) | -1.22 (inactive) | -2.21
9 | CC(=O)OCC(CCn1cnc2cnc(N)nc21)COC(C)=O [Famciclovir] (stock concentration (mM, diluted 1:100): 10) | 0.31 (inactive) | -0.43 (inactive) | -0.2 (inactive) | -1.36 (inactive)
10 | CC[C@H](C)C(=O)O[C@H]1C[C@H](O)C=C2C=C[C@H](C)[C@H](CC[C@@H](O)C[C@@H](O)CC(=O)O)[C@H]21 [Pravastatin sodium] (stock concentration (mM, diluted 1:100): 9.5) | -1.3 (inactive) | -0.46 (inactive) | 13.6 (active) | 0.4 (inactive)
11 | C[C@]12C=CC(=O)C=C1CC[C@@H]1[C@@H]2[C@@H](O)C[C@@]2(C)[C@H]1CC[C@]2(O)C(=O)COC(=O)CCC(=O)O (stock concentration (mM, diluted 1:100): 10) | -0.32 (inactive) | -0.86 (inactive) | -0.63 (inactive) | -0.61 (inactive)
12 | CC(Cc1ccccc1)(NC(=O)CN)c1ccccc1 (stereo unspecified) [Remacemide] (stock concentration (mM, diluted 1:100): 10) | 2.76 (inactive) | -1.04 (inactive) | 4.61 (active) | -0.78 (inactive)
13 | COC(=O)Nc1nc2cc(C(=O)c3ccc(F)cc3)ccc2[nH]1 [Flubendazole] (stock concentration (mM, diluted 1:100): 10) | 0.4 (inactive) | -2.01 (inactive) | 12.3 (active) | 2.6 (active)
14 | CC(C)C[C@H](NC(=O)[C@@H](COC(C)(C)C)NC(=O)[C@H](Cc1ccc(O)cc1)NC(=O)[C@H](CO)NC(=O)[C@H](Cc1c[nH]c2ccccc12)NC(=O)[C@H](Cc1cnc[nH]1)NC(=O)[C@@H]1CCC(=O)N1)C(=O)N[C@@H](CCCNC(=N)N)C(=O)N1CCC[C@H]1C(=O)NNC(N)=O [Goserelin acetate] (stock concentration (mM, diluted 1:100): 9.6) | 0.53 (inactive) | -1.25 (inactive) | 0.11 (inactive) | -0.77 (inactive)
